According to paper PMC6792352, “Limited Chemical Structural Diversity Found to Modulate Thyroid Hormone Receptor in the Tox21 Chemical Library” (Environmental Health Perspectives, 2019):

Test system: thyroid hormone receptor (endogenous TRα and TRβ)
Design: species or system GH3-TRE-Luc (rat pituitary); GH3-TRE-Luc luciferase reporter, antagonist mode against 1 nM T3, loss of signal, qHTS
Conditions: read-out: Average AC50 (uM) GH3-TRE-Antag, antagonist mode, 1 nM T3, no GH3 cytotoxicity hit, Average AC50 (uM) GH3-TRE-Antag, 24 h

Structure (SMILES) | AC50
CC(C)n1c(/C=C/[C@H](O)C[C@H](O)CC(=O)O)c(-c2ccc(F)cc2)c2ccccc21 (racemic) [Fluvastatin] | 45.3 µM
CCCCCCCCn1cc[n+](C)c1 [1-Methyl-3-octylimidazolium hexafluorophosphate] | 33 µM
CC(C)c1c(C(=O)Nc2ccccc2)c(-c2ccccc2)c(-c2ccc(F)cc2)n1CC[C@@H](O)C[C@@H](O)CC(=O)O [Atorvastatin] | 0.321 µM
